Here are results for ten compounds from ChEMBL document CHEMBL3988442, “University of Dundee, Small-Polar-MMV Screening Library” (2021).

Common to all, as to parameters: scale not given: direction of the effect not stated beside the values
For assay [1], the target named is Protein translocase subunit SecA (Escherichia coli (strain K12)) (UniProt P10408). In words: Assay to Identify E. coli SecA ATPase Inhibitors. In kind it is functional. The settings on record: 30 µM.
Assay [2] deals with T1, Ubiquitin-activating enzyme e1, putative (Leishmania donovani (strain BPK282A1)) (UniProt E9BSI1).
T1 sequence (whole entry): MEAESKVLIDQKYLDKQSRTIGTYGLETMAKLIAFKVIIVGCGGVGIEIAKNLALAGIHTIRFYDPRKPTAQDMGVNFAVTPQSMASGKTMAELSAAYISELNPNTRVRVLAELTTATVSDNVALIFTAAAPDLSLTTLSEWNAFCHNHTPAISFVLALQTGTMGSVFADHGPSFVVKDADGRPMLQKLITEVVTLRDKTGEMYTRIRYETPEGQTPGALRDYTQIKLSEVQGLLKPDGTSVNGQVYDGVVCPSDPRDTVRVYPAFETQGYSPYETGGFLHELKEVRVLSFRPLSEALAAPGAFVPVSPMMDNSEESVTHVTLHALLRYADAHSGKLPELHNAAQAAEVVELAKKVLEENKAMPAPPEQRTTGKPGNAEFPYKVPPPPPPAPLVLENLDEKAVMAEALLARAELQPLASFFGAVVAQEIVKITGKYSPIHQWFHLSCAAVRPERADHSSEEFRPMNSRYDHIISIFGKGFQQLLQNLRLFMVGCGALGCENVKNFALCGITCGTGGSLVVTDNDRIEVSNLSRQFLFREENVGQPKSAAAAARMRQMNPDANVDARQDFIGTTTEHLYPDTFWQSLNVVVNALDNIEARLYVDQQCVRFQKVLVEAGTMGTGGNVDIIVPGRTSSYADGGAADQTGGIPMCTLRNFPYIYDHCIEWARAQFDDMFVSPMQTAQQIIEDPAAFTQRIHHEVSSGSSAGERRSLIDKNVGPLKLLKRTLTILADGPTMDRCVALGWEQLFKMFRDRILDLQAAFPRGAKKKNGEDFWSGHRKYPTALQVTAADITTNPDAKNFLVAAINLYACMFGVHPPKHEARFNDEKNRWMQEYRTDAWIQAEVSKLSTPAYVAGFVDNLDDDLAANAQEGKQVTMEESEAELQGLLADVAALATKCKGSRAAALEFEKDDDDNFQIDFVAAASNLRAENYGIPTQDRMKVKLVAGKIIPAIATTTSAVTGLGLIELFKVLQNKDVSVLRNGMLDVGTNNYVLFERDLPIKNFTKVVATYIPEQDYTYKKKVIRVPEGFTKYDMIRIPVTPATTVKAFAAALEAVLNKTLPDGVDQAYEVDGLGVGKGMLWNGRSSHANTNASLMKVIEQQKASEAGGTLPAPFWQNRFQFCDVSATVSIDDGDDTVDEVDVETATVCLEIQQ
The experiment in a line: Leishmania donovani Ubiquitin Activating Enzyme (LdE1). In kind it is functional. To be noted: 30 µM.

Assay [3] deals with AMP-activated protein kinase, AMPK (Homo sapiens) (UniProt P54646+O43741+P54619+Q9UGJ0+Q9Y478+Q13131+Q9UGI9). In words: AMP-dependent Kinase enzyme assay. An in vitro enzyme assay that detects ADP turnover that is directly proportional to AMPK activity. This uses naive AMPK that is activated during the assay with MK-8722. It is filed as functional. The settings on record: 30 µM.

Assay [4] addresses Sialic acid-binding Ig-like lectin 9 (Homo sapiens) (UniProt Q9Y336). In words: Hs-Siglec9 ALPHAscreen SOP 20170721. The settings on record: 10 µM. (In general: Alpha assays give light when donor and acceptor beads are brought close together.)
The subject of a further assay is Trypanosoma cruzi. The experiment in a line: Trypanosoma cruzi phosphomannomutase and mannose-1-phosphate guanylyltransferase assay. In kind it is functional. To be noted: 10 µM.
In assay [5] the target is T2, Arginase-2, mitochondrial (Homo sapiens) (UniProt P78540).
T2 sequence (whole entry): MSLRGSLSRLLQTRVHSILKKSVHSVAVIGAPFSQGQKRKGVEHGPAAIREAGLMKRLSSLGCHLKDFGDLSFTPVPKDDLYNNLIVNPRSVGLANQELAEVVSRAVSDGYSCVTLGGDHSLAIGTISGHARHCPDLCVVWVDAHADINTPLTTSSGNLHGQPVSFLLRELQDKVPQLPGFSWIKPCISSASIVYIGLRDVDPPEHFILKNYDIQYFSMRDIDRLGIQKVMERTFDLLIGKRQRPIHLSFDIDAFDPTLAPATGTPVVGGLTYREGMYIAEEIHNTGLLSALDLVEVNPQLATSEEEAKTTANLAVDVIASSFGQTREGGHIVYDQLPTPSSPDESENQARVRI
In words: in vitro enzyme assay to detect the production of urea directly proportional to the activity of Arginase II. Further: in the data most compounds retested in dose-response had high values. In kind it is functional. To be noted: 33.3 µM.

The target of assay [6] is T3, Proteasome subunit beta (Trypanosoma cruzi) (UniProt O96673).
T3 sequence (whole entry): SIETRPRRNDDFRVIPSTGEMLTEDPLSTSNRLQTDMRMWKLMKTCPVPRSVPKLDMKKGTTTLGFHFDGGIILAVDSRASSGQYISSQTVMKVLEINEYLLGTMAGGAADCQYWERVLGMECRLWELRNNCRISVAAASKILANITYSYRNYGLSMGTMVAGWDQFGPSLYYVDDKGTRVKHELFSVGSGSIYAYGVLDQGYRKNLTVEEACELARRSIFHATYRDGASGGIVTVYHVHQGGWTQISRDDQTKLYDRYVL
The experiment in a line: Trypanosoma cruzi proteasome chymotrypsin-like activity (TcProtChymo) assay. Further: in the data most compounds retested in dose-response had high values. In kind it is functional. The settings on record: 9.37 µM.

The species named for another assay is Homo sapiens. In words: To identify inhibition of the IFN signalling (Jak-Stat) pathway via expression of an eGFP reporter gene under the control of an IFN-stimulated response element (ISRE) containing MxA promoter. It is filed as functional. The settings on record: 30 µM. A general note: Reporter assays use an easily measured gene product as a stand-in for the process of interest.

Assay [7] concerns the target T4, Tyrosyl-tRNA synthetase, putative (Trypanosoma cruzi (strain CL Brener)) (UniProt Q4DSP6).
T4 sequence (whole entry): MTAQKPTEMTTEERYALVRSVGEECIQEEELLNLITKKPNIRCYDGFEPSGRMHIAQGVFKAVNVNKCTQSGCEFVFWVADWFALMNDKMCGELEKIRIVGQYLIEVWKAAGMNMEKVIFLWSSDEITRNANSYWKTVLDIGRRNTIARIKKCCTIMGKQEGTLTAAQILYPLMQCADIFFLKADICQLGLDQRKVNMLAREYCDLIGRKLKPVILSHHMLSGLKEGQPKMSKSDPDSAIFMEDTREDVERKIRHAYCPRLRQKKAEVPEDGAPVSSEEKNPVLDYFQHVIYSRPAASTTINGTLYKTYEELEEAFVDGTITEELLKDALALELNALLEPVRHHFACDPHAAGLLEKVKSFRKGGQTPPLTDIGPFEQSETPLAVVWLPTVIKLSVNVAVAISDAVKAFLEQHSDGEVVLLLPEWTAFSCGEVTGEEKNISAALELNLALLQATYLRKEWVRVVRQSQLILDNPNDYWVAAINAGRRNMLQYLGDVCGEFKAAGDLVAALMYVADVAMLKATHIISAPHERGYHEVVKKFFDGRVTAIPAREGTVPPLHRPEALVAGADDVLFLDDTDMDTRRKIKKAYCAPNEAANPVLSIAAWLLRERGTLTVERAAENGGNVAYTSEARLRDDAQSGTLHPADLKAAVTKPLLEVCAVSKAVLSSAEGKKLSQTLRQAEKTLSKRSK
In words: Trypanosoma cruzi tyrosyl tRNA synthetase (TcYRS) _High Tyrosine SOP. Further: in the data most compounds retested in dose-response had high values. It is filed as functional. The settings on record: 30 µM.

In assay [8] the target is T4, Tyrosyl-tRNA synthetase, putative (Trypanosoma cruzi (strain CL Brener)). In words: Trypanosoma cruzi tyrosyl tRNA synthetase (TcYRS) SOP. In kind it is functional. To be noted: 30 µM.
In assay [9] the target is Chromo domain-containing protein 1 (Saccharomyces cerevisiae (strain ATCC 204508 / S288c) (Baker's yeast)) (UniProt P32657). In words: ScCHD-1 Enzyme Inhibition Assay. Further: in the data most compounds retested in dose-response had high values. It is filed as functional. To be noted: 30 µM.

Each structure is given as a SMILES string. For some assays here: Potency and affinity values are given separately.

Sequence of Protein translocase subunit SecA (Escherichia coli (strain K12)) (P10408 whole entry): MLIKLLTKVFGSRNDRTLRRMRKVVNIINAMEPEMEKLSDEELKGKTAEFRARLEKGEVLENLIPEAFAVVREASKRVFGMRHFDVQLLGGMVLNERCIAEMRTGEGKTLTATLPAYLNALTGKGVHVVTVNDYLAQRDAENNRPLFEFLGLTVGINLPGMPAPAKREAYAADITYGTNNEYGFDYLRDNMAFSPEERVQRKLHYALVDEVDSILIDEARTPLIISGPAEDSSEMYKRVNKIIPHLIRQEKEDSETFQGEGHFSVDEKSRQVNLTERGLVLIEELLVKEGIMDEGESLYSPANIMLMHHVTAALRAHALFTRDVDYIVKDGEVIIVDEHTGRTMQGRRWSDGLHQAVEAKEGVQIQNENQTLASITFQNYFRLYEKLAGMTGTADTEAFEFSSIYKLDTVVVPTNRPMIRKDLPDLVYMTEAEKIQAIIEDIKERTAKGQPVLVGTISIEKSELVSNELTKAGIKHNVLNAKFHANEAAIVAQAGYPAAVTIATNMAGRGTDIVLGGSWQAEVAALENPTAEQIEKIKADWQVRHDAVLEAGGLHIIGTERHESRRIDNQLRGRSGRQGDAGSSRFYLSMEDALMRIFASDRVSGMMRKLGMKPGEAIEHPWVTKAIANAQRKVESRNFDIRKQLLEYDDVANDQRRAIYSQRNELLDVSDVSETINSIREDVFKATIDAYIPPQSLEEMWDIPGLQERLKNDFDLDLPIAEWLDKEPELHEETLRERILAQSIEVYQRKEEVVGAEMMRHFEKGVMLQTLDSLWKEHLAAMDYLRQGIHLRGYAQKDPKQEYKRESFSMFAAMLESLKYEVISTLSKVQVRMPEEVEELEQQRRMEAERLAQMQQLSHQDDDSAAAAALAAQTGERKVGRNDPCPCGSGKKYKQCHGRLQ
Sequence of Sialic acid-binding Ig-like lectin 9 (Homo sapiens) (Q9Y336 whole entry): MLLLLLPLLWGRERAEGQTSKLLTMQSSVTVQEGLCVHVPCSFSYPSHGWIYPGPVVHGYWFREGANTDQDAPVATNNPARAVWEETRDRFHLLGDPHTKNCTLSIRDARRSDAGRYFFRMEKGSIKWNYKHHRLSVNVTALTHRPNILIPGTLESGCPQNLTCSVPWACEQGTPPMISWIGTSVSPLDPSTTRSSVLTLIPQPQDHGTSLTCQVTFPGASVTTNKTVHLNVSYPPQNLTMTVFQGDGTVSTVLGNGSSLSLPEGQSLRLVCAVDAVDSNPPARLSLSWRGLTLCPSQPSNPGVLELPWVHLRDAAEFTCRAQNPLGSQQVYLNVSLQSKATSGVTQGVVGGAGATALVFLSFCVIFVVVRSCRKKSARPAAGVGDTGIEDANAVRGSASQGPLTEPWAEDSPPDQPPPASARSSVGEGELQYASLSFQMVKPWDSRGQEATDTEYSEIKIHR
Sequence of Chromo domain-containing protein 1 (Saccharomyces cerevisiae (strain ATCC 204508 / S288c) (Baker's yeast)) (P32657 whole entry, the tested form may be a part): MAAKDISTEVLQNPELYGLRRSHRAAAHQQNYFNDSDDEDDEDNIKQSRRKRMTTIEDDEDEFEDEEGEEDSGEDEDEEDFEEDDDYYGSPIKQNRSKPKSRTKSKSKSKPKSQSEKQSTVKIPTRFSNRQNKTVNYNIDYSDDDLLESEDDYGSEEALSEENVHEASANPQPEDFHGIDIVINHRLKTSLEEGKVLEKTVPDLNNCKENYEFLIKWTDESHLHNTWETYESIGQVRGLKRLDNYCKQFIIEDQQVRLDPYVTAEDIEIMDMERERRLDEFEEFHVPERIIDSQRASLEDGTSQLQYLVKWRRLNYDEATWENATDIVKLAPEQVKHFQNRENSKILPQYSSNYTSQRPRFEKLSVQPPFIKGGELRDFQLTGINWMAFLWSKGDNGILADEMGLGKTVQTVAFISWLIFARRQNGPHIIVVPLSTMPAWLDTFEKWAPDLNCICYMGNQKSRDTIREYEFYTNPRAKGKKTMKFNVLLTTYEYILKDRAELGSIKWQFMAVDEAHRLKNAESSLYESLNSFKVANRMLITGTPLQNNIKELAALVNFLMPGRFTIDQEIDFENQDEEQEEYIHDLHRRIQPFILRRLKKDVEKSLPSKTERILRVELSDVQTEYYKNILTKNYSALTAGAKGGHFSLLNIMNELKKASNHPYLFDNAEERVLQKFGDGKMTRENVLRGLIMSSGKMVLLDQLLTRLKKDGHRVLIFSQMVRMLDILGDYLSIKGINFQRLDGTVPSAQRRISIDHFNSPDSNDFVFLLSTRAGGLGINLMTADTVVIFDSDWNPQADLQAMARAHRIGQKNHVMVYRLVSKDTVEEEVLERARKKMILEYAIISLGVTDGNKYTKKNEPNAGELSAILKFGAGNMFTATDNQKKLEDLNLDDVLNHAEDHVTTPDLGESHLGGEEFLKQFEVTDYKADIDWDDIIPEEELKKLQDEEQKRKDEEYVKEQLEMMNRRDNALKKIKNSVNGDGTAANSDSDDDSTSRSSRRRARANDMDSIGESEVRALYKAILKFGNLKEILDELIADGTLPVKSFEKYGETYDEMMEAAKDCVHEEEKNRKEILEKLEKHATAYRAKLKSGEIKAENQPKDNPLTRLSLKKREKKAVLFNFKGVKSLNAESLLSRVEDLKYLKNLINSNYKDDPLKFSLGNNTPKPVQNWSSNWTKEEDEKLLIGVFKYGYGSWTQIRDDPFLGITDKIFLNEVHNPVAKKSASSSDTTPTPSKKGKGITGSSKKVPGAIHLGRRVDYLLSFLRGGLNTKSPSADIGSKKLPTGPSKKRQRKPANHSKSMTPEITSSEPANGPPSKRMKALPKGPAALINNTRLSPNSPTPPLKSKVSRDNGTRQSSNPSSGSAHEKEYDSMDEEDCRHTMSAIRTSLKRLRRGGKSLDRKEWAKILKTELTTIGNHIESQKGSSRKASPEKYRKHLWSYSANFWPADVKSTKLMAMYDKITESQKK

Consider `Cc1cnn(CCNCc2cccnc2)c1`, for which the Percent Effect in [1] is -3.48%; in assay [2] it was -11.4%; in [3], 6.23%; in [4], 2.04%; with Trypanosoma cruzi it was -2.36%; in assay [5] it was 1.5%. Further, the Percent Effect in assay [6] was 8.92%; in the assay filed under Homo sapiens it was 16.9%; in [7] it was 2.08%; in assay [8], 7.59%; in [9], -6.41%.

`CC(C)CC(=O)N1CCc2nc(N3CCOCC3)nc(NC(C)C)c2C1`: the Percent Effect in assay [1] was -4.18%; in assay [2] it was 2.67%; in assay [3], 12.4%; in assay [4], -0.324%; in the assay with Trypanosoma cruzi it was -1.57%; in assay [5], 2.56%. Also, the Percent Effect in assay [6] is 2.03%; in the assay listed under Homo sapiens it was 8.78%; in [7], 9.57%; in assay [8], 14.1%; in assay [9], -8.4%.

Turning to `CSc1ccsc1C(=O)N1CCN(CC(C)(C)O)CC1`, the Percent Effect in assay [1] is -4.54%; in assay [2], 8.86%; in [3], 0.454%; in assay [4], 1.08%; with Trypanosoma cruzi, 1.13%; in [5], -4.95%. Also, the Percent Effect in assay [6] is 4.29%; in the assay listed under Homo sapiens, 3.01%; in assay [7] it was 4.17%; in assay [8] it was -25.3%; in assay [9] it was -14.7%.

As for `CCOCCCC(=O)NCc1cn2cc(Br)ccc2n1`, the Percent Effect is -1.32% in assay [1]; 7.89% in assay [2]; 1.23% in [3]; -4.68% in [4]; -1.66% in the assay with Trypanosoma cruzi; 0% in assay [5]. The Percent Effect in assay [6] is 24.1%; in the assay filed under Homo sapiens it was -9.79%; in assay [7], 6.38%; in assay [8] it was 15.6%; in [9], -2.98%.

In the case of `CNc1cc(CNC(=O)c2ccccn2)nc(-c2ccncc2)n1`, the Percent Effect in [1] is -1.08%; in [2] it was 17.6%; in assay [3] it was 3.35%; in assay [4] it was -3.17%; with Trypanosoma cruzi, 2.37%; in assay [5], 0.696%. In addition, the Percent Effect in assay [6] was 14.7%; in the assay filed under Homo sapiens, 2.78%; in assay [7] it was 2.15%; in [8], 24.7%; in assay [9], -15.3%.

Regarding `CNc1nc2c(s1)C(c1c(F)cccc1Cl)CC(=O)N2` (stereo not given), the Percent Effect in assay [1] is -1.81%; in assay [2] it was 13.2%; in assay [3] it was -308%; in assay [4], 1.93%; in the assay with Trypanosoma cruzi, 4.58%; in assay [5], -4.73%. For the same compound, the Percent Effect is 6.81% in assay [6]; -0.412% in the assay listed under Homo sapiens; 2.13% in [7]; 2.6% in assay [8]; 22.5% in [9].

`OCC1CCCN1c1cc(NCc2ccc(Cl)s2)ncn1` (stereo not given): the Percent Effect in assay [1] is 0.246%; in [2] it was 8.86%; in [3] it was -3.63%; in [4], -2.18%; in the assay with Trypanosoma cruzi, -1.95%; in [5], -3.66%. Besides, the Percent Effect was 24% in assay [6]; 74.3% in the assay listed under Homo sapiens; 4.17% in assay [7]; 15.2% in [8]; -15.5% in [9].

As to `CCNC(=O)c1nnn(Cc2ccccc2)c1OC`, the Percent Effect was -3.93% in assay [1]; 1.33% in assay [2]; 3.51% in assay [3]; 5.7% in assay [4]; -0.197% in the assay with Trypanosoma cruzi; -8.63% in assay [5]. Further, the Percent Effect in [6] is 7.95%; in the assay filed under Homo sapiens, -9.5%; in assay [7], 5.29%; in assay [8], 7.69%; in assay [9], -2.11%.

On to `COc1ccnc(N2CCN(C(=O)c3cnn(C)c3C3CC3)CC2)n1`, for which the Percent Effect in assay [1] is -5.79%; in assay [2], 10.8%; in [3] it was -3.14%; in [4], 28.6%; in the assay on Trypanosoma cruzi, 3.81%; in [5], 0.744%. Besides, the Percent Effect in assay [6] is 6.61%; in the assay filed under Homo sapiens, -9.54%; in assay [7], 4.3%; in assay [8], 16.1%; in assay [9], -13.1%.

On to `Cc1nn(C)c2sc(C(=O)N3CCCC(n4ccnc4C)C3)cc12` (stereo not given), for which the Percent Effect in [1] is -3.87%; in assay [2], 7.89%; in [3], 3.55%; in [4] it was 2.66%; with Trypanosoma cruzi, 2.82%; in assay [5], -5.92%. Further, the Percent Effect in assay [6] was 8.92%; in the assay filed under Homo sapiens, 24.3%; in assay [7], 4.25%; in assay [8], 5.2%; in assay [9] it was -4.45%.
